Experimental data as given in the supplement of paper PMC6555819.

Columns and labels:
Assay in all cases: PBM binding z-score (relative to random genomic background probes); higher = stronger binding; sequences stand for … in GC…GCGATTGACAGCGTAGAATGAAGG
[1] = test system: RARb homodimer (NR concentration 270 nM)
In short: (§1)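 Each nuclear receptor dimer, without ligand, was incubated for 1 h on custom Agilent 4×180K protein-binding microarrays. Binding was detected with antibodies against each partner (one per run), and scanned fluorescence was regression-normalized. The binding z-scores are referenced to random human genomic background probes.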

[2] = test system: RARg:RXRa (NR concentration 270 nM, RXRa partner concentration 90 nM)
In short: as §1

[3] = test system: RARg homodimer (NR concentration 270 nM)
In short: as §1

[4] = test system: RXRa DBDmut IVT, anti-RXR (DBD mutation: RXRa K156A/R161A, NR concentration 90 nM)
In short: as §1

[5] = test system: RXRa homodimer (NR concentration 180 nM)
In short: as §1

[6] = test system: THRa:RXRa (NR concentration 90 nM, RXRa partner concentration 90 nM)
In short: as §1

[7] = test system: THRa homodimer (NR concentration 90 nM)
In short: as §1

[8] = test system: VDR homodimer (NR concentration 270 nM)
In short: as §1

Sequence	PBM binding z-score [1]	PBM binding z-score [2]	PBM binding z-score [3]	PBM binding z-score [4]	PBM binding z-score [5]	PBM binding z-score [6]	PBM binding z-score [7]	PBM binding z-score [8]
TATACAGGGTCAAAGGCCACAGTACGAATGTCGA	3.85	6.13	5.62	3.08	7.97	3.53	1.28	3.15
ATCTCTAGGTAACAGTTCAGTGAATCCCGAGGAT	0.815	0.757	0.845	0.0711	0.513	0.831	0.517	0.915
CAGCCTAGGTCAGGGCCAGTATGGGAGGAACGTT	2.38	3.22	3.76	-0.69	1.38	1.95	0.312	-0.378
CAGCCTACGTCAGGGCCAGTATAGGAGGAACGTT	-0.0418	-0.371	-0.021	-0.885	-0.169	-0.415	-0.292	-0.285
GGACCAAGGTGAATAGGTCGTTGATGAGTAGGCG	1.93	2.62	1.51	-0.31	1.81	1.91	0.417	0.294
ACTTACGGGTCAACGAGGTTGTAGCACGCGTATA	3.03	5.34	4.57	2.44	5.59	3.38	0.417	2.86
GCGACTGGGGAATCAGCAGGTTACCATAACTTAA	0.164	-0.241	-0.452	-0.352	0.0152	0.249	-0.272	-0.345
CCTTACGGGTCAAGGTTATAGCTCGGGTGGTACG	3.57	4.65	4.28	0.811	4.81	3.01	1.1	1.18
TCTTGTAGATCCAGCAGGTTAAGAAAGCCTGAGT	-0.0215	-0.196	-0.399	0.513	0.171	0.192	-0.236	-0.224
CCGACTGGGGCGGAAAGGTTACCATACCATCCGG	2.17	1.49	0.882	-1.21	1.76	1	-0.282	-0.201
CCTTACGGGTCACTTCAGGTTATAGCATCGGAGT	2.86	4.35	4.1	1.67	4.38	5.04	1.29	1.71
ATCTCTAGGTAACAAGTGCAGTGAAAGAGAGGAC	0.571	0.393	0.624	-0.169	0.249	1.11	0.468	0.625
TCTCGGAGGACACGAAGGTCTGAGCTTTCCAGAG	0.657	0.331	1.01	0.323	-0.0356	1.12	0.262	-0.384
CCTAGCAGGCCAATCTGGGTCAATCAAGGCTTGA	1.85	0.779	1.13	0.108	0.518	3.67	-0.0726	-0.0739
ATCTCTAGGTAACCAAGTTCATTGAATGCCGAAC	2.07	1.42	1.35	2.39	1.29	2.2	1.25	5.53
CGTCAAAGTTCAACTAAAGTAACGTAAAGCACGC	4.13	5.9	6.97	4.67	5.02	2.61	0.0523	3.56
GCGACTGGGGCAAAGCAGGTTACCTTAAGGTTGG	0.957	0.509	0.229	-0.0758	0.238	3.21	1.82	-0.116
TAGCCTAGGTCATGGGCCAGTAAACCACGCGAAC	2.99	4.38	5.19	0.473	3.77	3.25	1.12	0.514
ACTTACGGGTCAACGAGGTAATAGCACGCGTATA	3.07	5.4	5.19	2.15	6.11	4	0.859	1.79
ACTAGCAGGCCAAGGGTCACCCAAGATTAGTCCG	3.96	4.79	4.32	0.27	4.91	3	0.576	0.895
GCTTCTAGGTCAACTGATGGTCAGCTAAAGCTCG	3.97	5.38	5.89	1.54	3.56	3.5	1.79	0.255
ATCGAAAGGTCGAAGGTGGGTATACCCACCCGAA	2.02	3.9	3.4	0.146	4.23	1.81	-0.334	0.567
AGAATGAGGTTATTAAGATCACGGAATTGCGGTC	0.99	1.37	1.01	2.19	2.01	2.42	0.72	1.73
ACTAGCAGGCCAAGTTTGGGTCCCTCAAACAAAG	-0.155	-0.211	-0.235	-0.528	-0.565	0.0407	-0.344	-0.397
CCTACTGGGACACGAAAGGTCATTGATTCAGTGA	4.97	4.63	4.53	0.718	5.12	3.77	1.35	2.67
TGTCAAAGTTCAAAGTTAACGTAAGTATCCACAC	3.88	5.8	5.72	4.53	5.86	2.62	0.00571	4.02
CCTGCTAGGCCAATGGTCAGCTAAAGCAGCTCGC	0.323	-0.216	0.173	-0.154	-0.899	-0.489	-0.709	-0.962
CCTACTGGGCCAAGGACATTGATCAGTCAAAGCA	0.324	0.0324	0.267	-0.538	-0.348	1.29	0.695	0.333
